Screens from PubChem.
Pf growth 48h: Primary qHTS for delayed death inhibitors of the malarial parasite plastid, 48 hour incubation; P. falciparum luciferase growth in erythrocytes, 48 h; AID 504832, 2011; Potency, µM (top dose mostly 28.7 µM), inactives show at the top dose activity change, negative = inhibition, actives largely listed as inhibitors; 310,000 compounds, 5.9% hits; note: potency is the fitted concentration of half-maximal effect; % is set by controls: 0 for no effect and ±100 for the full control effect
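Here the parasites carry a stable luciferase gene and grow inside erythrocytes in Albumax-based RPMI medium with compound for one erythrocytic cycle. Activity is scored as loss of luminescent signal.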
HCMV antiviral: qHTS Assay for inhibitors of the human cytomegalovirus (HCMV). HFF cells, HCMV-luciferase reporter, 72 h; stronger effect = lower value. activity change, negative = inhibition, % at 57.5 µM. 410,000 compounds, 4.5% hits. AID 1259415, 2018; in the data active = activity change below about -60%; inconclusive = no clear call, values can overlap the other calls; inactive = above about -39%; note: % is set by controls: 0 for no effect and ±100 for the full control effect
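Luciferase read-out from HCMV-luciferase-infected HFFs (MOI 1 PFU/cell) 72 h post infection at 37C; compounds added after 16 h cell attachment; activity normalized between buffer-only basal and Salinomycin (10uM) inhibitor controls.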
Shiga inhibitor: A qHTS for Small Molecule Inhibitors of Shiga Toxin. Vero cells, Shiga toxin protein synthesis inhibition reporter. inhibition, % at 38.7 µM. 290,000 compounds, 9.2% hits. AID 2315, 2010; in the data active = inhibition mostly above about 28%, no sharp cut-off; inactive = mostly below about 43%; note: 0% is about no effect
Pf growth 96h: Primary qHTS for delayed death inhibitors of the malarial parasite plastid, 96 hour incubation. P. falciparum luciferase reporter growth, 96 h. Potency, µM (series often up to 28.7 µM), for inactives: at the highest dose activity change, negative = inhibition, most hits filed as inhibitors. 320,000 compounds, 6.9% hits. AID 504834, 2011; note: potency is the fitted concentration of half-maximal effect; % is set by controls: 0 for no effect and ±100 for the full control effect
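Compounds incubated with erythrocytes infected by luciferase-expressing P. falciparum (2% hematocrit, 0.05% parasitemia final) for 96 hours, 37 C in 5% CO2. Growth inhibition scored as decreased luciferase luminescence.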
Cycloheximide cs: Cycloheximide Counterscreen for Small Molecule Inhibitors of Shiga Toxin. cell reporter, cycloheximide protein synthesis inhibition counterscreen. max response, %. 300,000 compounds, 12% hits; in the data active = max response mostly above about 13%, no sharp cut-off; inactive = mostly below about 14%; note: read at 38.3 µM for the half of the compounds with a filed dose; 0% is about no effect
Starred values were filed as active, the others as inactive; i = inactive; u = inconclusive; x = not tested or not shown; + = active, no number; [ ] = dose if it differs, or a comment. Hits are enriched below; roughly 20% of the tested compounds scored in any of these assays. Unless noted, calls come from the whole dose curve; as a rule, active = well fitted inhibition curve with a large enough effect; inconclusive = small, poorly fitted or top-dose-only effect, or another doubt; inactive = no such curve, though single readings can be large or run the other way.

SMILES | Pf growth 48h | HCMV antiviral | Shiga inhibitor | Pf growth 96h | Cycloheximide cs
CCOC(=O)C(c1c(O)c2ccccc2oc1=O)c1c(O)c2ccccc2oc1=O | x | -25 | x | x | x
O=C(Nc1ccc2nc(SCCOc3ccccc3Cl)sc2c1)c1cccs1 | x | -88* | x | x | x
COc1ccc(CC(=O)Nc2sc3c(c2C(=O)Nc2cccc(Cl)c2)CCCCC3)cc1 | x | -106* | x | x | x
COc1cc(NC(=O)Cc2ccc(S(=O)(=O)N3CCOCC3)s2)c(OC)cc1Cl | u | -2 | x | 8.3µM* | x
C=CCNC(=S)Nc1cccc2[nH]ncc12 | i | 34 | 20 | 125% | 7
CCN1C=C(Cc2ccccc2C)C2=C(C1)C(c1ccccc1C)C(C#N)=C(N)O2 (stereo unspecified) | x | -7 | 3 | 2.9µM* | 4
CC1CCC(NC(=O)Cn2ncc3ccccc32)CC1 (stereo unspecified) | 40% | 47 | + | 17% | 18*
O=C(OCc1nc2ccccc2s1)c1ccco1 | 118% | 126 | 90* | u | 36*
C/C(=N\NC(=O)COc1ccc(C(C)(C)C)cc1)c1cc2ccccc2o1 | 189% | -38 | 38* | 0% | 24*
CCN(CC)C(=O)c1nn(-c2ccccc2)c2c1C1CCC2(C)C1(C)C (stereo unspecified) | u | -95* | -1 | u | 12
O=C(c1ccc([N+](=O)[O-])cc1)N1CCC(Cc2ccccc2)CC1 | -3% | -6 | -8 | u | 7
COc1cc(C2C3CN(C)CC=C3C(C#N)=C(N)C2(C#N)C#N)ccc1OC(C)C (stereo unspecified) | u | -15 | -16 | u | -5
Cc1ccc(S(=O)(=O)N[C@H](C(=O)OCC(=O)N2N=C(c3ccc(Cl)cc3)CC2c2ccco2)C(C)C)cc1 (stereo partly specified) | 10µM* | 82 | -3 | u | 1
Cc1cc([N+](=O)[O-])c(NCCCCCCO)c([N+](=O)[O-])c1 | x | -26 | x | x | x
O=C(Nc1ccccc1Cl)c1cnccn1 | 18% | 0 | 41 | -83% | 11
COc1ccc(CCNc2nc(C)nc3c2oc2ccccc23)cc1OC | x | -67* | -1 | -71% | -3
CCCc1cc(C(=O)Nc2cc(OC)c(Cl)cc2OC)no1 | x | 26 | 12 | 55% | -3
CC(C)CCN1CCN(Cc2cccn2-c2cccnc2)CC1CCO (stereo unspecified) | -9% | 0 | -18 | u | -1
CCOc1c(Cl)cc(CNCc2ccccn2)cc1OC | u | 0 | 32 | 44%[5.75 µM] | 14
CCC[C@H]1[C@H](NCc2ccccc2)CC[C@@]23CCCN2C(=O)CCC[C@@H]13 | x | -7 | x | x | x
COc1ccc(S(=O)(=O)NCC(c2ccco2)N2CCN(c3ccccc3F)CC2)cc1OC (stereo unspecified) | x | 27 | x | x | x
O=C(Nc1ccccc1Cl)C1CCCN(c2ncnc3c2nc2n3CCCCC2)C1 (stereo unspecified) | u | u | -4 | 6.6µM* | -2
Cc1ccc(/C=C2\Oc3cc(OCC(=O)NN)ccc3C2=O)o1 | -11% | 11 | -4 | u | 2
CCCCN1CN=C(Nc2nc3ccccc3o2)NC1 | 57% | 55 | 116* | 159% | 62*
CN(Cc1ccccc1Br)C(=O)CSc1nnnn1C1CC1 | u | 0 | x | 3.3µM* | x
SMILES | Pf growth 48h | HCMV antiviral | Shiga inhibitor | Pf growth 96h | Cycloheximide cs
C/C(=N\N1CCN(c2ccc(Cl)cc2)CC1)c1cccs1 | 6% | -27 | 20 | 27% | -2
COc1ccccc1NC(=O)Cn1c(SCC(=O)N(C)c2ccccc2)nc2ccccc21 | x | 14 | x | x | x
CC(=O)c1sc(N/N=C\c2ccccc2O)nc1C | -1% | 27 | 40 | 269% | 30*
CCc1ccc(C2CC(c3ccco3)=NN2S(C)(=O)=O)cc1 (stereo unspecified) | 3% | 63 | 83* | 25% | 45*
COCCn1c(C)cc(C(=O)COC(=O)c2ccc3c(c2)NC(=O)CS3)c1C | -9% | 6 | 66* | u | 28*
COCc1nc(-c2ccc(-c3ccc(C)cc3)nc2OC)no1 | 58% | 32 | 116* | u | 33*
CCc1cccc2c1NC(=O)C2(O)N1CCCC(C)C1 (stereo unspecified) | u | 1 | x | 92% | 12
CCC(=O)Nc1ccc2nc(SCCOc3ccccc3)sc2c1 | x | -63* | x | x | x
O=C(NCc1n[nH]c(=S)n1-c1ccc([N+](=O)[O-])cc1)c1ccc(S(=O)(=O)N2CCOCC2)cc1 | 6% | -35 | 20 | 6.6µM* | 8
CCN(C[C@H]1N[C@@](CC)(C(=O)OC)[C@H]2C(=O)N(Cc3ccccc3)C(=O)[C@@H]12)S(=O)(=O)c1ccc(F)cc1 | x | 9 | x | x | x
Cc1ccc(-c2cc(C(=O)Nc3cc(C)on3)no2)cc1 | 9% | 19 | 26 | 43% | -2
CC(C)N(Cc1nc(-c2ccc(Cl)cc2)no1)C(=O)c1cccs1 | -10% | -60* | -5 | -5% | -3
COc1ccccc1OCC(O)Cn1c(=N)n(Cc2ccccc2)c2ccccc21 (stereo unspecified) | 9.3µM* | -25 | -14 | u | -7
O=C(Nc1ccc(OCC(=O)N2CCOCC2)cc1)Nc1cccc2ccccc12 | -15% | -20 | -10 | 36% | -1
CCc1ccc2[nH]cc(S(=O)(=O)c3ccc(C(C)C)cc3)c(=O)c2c1 | x | 2 | x | x | x
CCc1ccc(NC(=O)Cn2c(=O)n(Cc3ccc4c(c3)OCO4)c(=O)c3oc4ccccc4c32)cc1 | x | 6 | x | x | x
CC(=O)Nc1ccc(S(=O)(=O)NNC(=O)c2cccc(Br)c2)cc1 | -6% | -18 | -5 | 46% | -2
O=C(NCc1ccccn1)Nc1ccccc1C(F)(F)F | 6% | 8 | 17 | -25% | 15*
CCOC(=O)c1sc(NC(=O)c2ccco2)nc1-c1ccccc1 | -3% | 6 | 18 | 12% | -2
CCN(CC)S(=O)(=O)c1cccc(-c2n[nH]c(=S)n2Cc2ccccc2)c1 | -24% | u | -4 | u | -1
Cn1c(Cl)c(/C=N/OC(=O)c2cccc(Cl)c2)c2ccccc21 | 35% | -7 | -9 | 122% | -3
Cc1ccc(C)c(CN2C(=O)c3ccccc3Sc3ccc(C(=O)NCc4cccs4)cc32)c1 | x | -62* | x | x | x
N#C/C(=C/c1ccc(Sc2nc3ccccc3[nH]2)o1)c1cccc(F)c1 | x | -103* | 38 | -12% | 3
CCOC(=O)N1CCN(C(=O)CSc2nc3c(cnn3-c3ccc(Cl)cc3)c(=O)[nH]2)CC1 | 11% | -4 | -9 | -18% | -5
Cn1c(NC(=O)/C=C/c2c(F)cccc2Cl)cc(=O)n(C)c1=O | u | -36 | 29 | u | 1
SMILES | Pf growth 48h | HCMV antiviral | Shiga inhibitor | Pf growth 96h | Cycloheximide cs
COc1ccc2c(c1)O[C@H](c1ccc3c(c1)OCO3)[C@@H](O)C2=O | -8% | x | 58* | u | 38*
CC(Oc1ccc(Cl)cc1Cl)c1ccnc(N)n1 (stereo unspecified) | 1% | u | -11 | 15% | 1
CCN1CCN(c2ccc(S(=O)(=O)N3CCOCC3)cc2NC(=O)C2CCC(C(C)(C)C)CC2)CC1 (stereo unspecified) | x | -9 | x | x | x
Cc1ccc(CNC(=S)NC2CCC(C(C)(C)C)CC2)cc1 (stereo unspecified) | 9.3µM* | u | -18 | 12µM* | -1
CC(C)CC(=O)/C=C/n1c(=S)oc2ccccc21 | u | 57 | -9 | u | 2
CCOC(=O)N1CCC(Nc2c(Nc3ccc(F)cc3)c(=O)c2=O)CC1 | 10µM* | 23 | -6 | u | 1
